Here are results for nine molecules from PubChem BioAssay (EPA / NIEHS).

For assay [1], the target named is human Dopamine Transporter (DAT), SLC6A3 (gene 6531) (UniProt Q01959). The assay can be described thus: NVS_TR_hDAT: NovaScreen (NVS) Transporter Assay for human Dopamine Transporter (DAT) (AID 2283374).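 Also: activity means loss of bound radioligand signal relative to DMSO.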 A digest of the protocol:
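Duplicate single-point screening at 25 uM preceded concentration-series follow-up of actives. Binding was measured by competitive displacement of a radioligand from DAT protein, filter-counted by scintillation 1 h after dosing. Decrease relative to DMSO taken as activity.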

The target of assay [2] is rat Serotonin Transporter (SERT), Slc6a4 (gene 25553) (UniProt P31652). Description: NVS_TR_rSERT: NovaScreen (NVS) Transporter Assay for rat Serotonin Transporter (SERT) (AID 2283375). The gist of the method:
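Filtration-based radiodetection quantified loss of specific radioligand binding in rat forebrain membranes after 1 hour of chemical exposure, relative to DMSO. Chemicals were first tested in duplicate at 25 uM.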

Assay [3] addresses Agonist Androgen Response Element (ARE), AR (gene 367) (UniProt P10275). The assay can be described thus: OT_AR_ARELUC_AG_1440: Odyssey Thera (OT) 24-hour CHO-K1 Luciferase Assay for Agonist Androgen Response Element (ARE) (AID 2283379). A digest of the protocol: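 Readout: luciferase bioluminescence from CHO-K1 ARE-luc cells, measured 24 h post-dosing; agonism = increased mean luminescence vs DMSO controls, fitted in positive direction.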

In assay [4] the target is Estrogen receptor beta (Homo sapiens) (UniProt Q92731). Description: OT_ER_ERbERb_1440: Odyssey Thera (OT) 24-hour HEK293T Protein-Complementation Assay for Estrogen Receptor-beta/-beta Homodimer (AID 2283380).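 Also: fluorescence gain from ER beta LBD homodimer complementation read by laser scanning cytometry; scored as signal increase over DMSO baseline for both agonists and antagonists.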 The gist of the method:
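Fluorescence increase, nuclear for agonists or whole-cell for antagonists, relative to DMSO vehicle, quantified by laser scanning cytometer after fixation and Draq5 staining. Readout from 24 h treatment of HEK293T cells carrying complementation-paired ER beta LBD (aa 310-547).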

Assay [5] concerns the target Bile acid receptor (Homo sapiens) (UniProt Q96RI1). The assay can be described thus: OT_FXR_FXRSRC1_0480: Odyssey Thera (OT) 8-hour HEK293T Protein-Complementation Assay for Farnesoid X receptor/SRC-1 Co-activator (AID 2283383). The gist of the method:
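Fluorescence intensity read-out, 8 h post-dose, HEK293T protein-fragment complementation; FXR bait and SRC-1 prey each linked to reporter fragments. Activity scored as signal increase over DMSO negative control.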

Assay [6] shares this target. The assay can be described thus: OT_FXR_FXRSRC1_1440: Odyssey Thera (OT) 24-hour HEK293T Protein-Complementation Assay for Farnesoid X receptor/SRC-1 Co-activator (AID 2283384). The gist of the method: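 Fluorescence readout, 24 h post-dose, HEK293T; FXR and SRC-1 fused to complementary reporter fragments, association reconstitutes signal. Positive-direction fit vs DMSO baseline.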

Assay [7] addresses Estrogen receptor (Homo sapiens) (UniProt P03372). The assay can be described thus: OT_ERa_GFPERaERE_0120: Odyssey Thera (OT) 2-hour HeLa Transcription Induction Assay for Estrogen Receptor (AID 2283382). The gist of the method: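 Fluorescence microscopy read-out: inducible fluorescent protein reporter in HeLa cells, imaged 2 h post-dose. Signal increase over DMSO negative control fitted as single primary endpoint via high content image analysis.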

The subject of assay [8] is rat Norepinephrine Transporter (NET), gene 83511. The assay can be described thus: NVS_TR_rNET: NovaScreen (NVS) Transporter Assay for rat Norepinephrine Transporter (NET) (AID 2283373). A digest of the protocol: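 Competitive radioligand displacement at the rat NET using forebrain membrane preparations, 1 h incubation, filter-based scintillation readout. Primary testing in duplicate at a single 25 uM concentration; confirmed actives retested across concentrations.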

In assay [9] the target is mouse Estrogen Receptor alpha (Era), Esr1 (gene 13982) (UniProt P19785). The assay can be described thus: NVS_NR_mERa: NovaScreen (NVS) Nuclear Receptor Binding Assay for mouse Estrogen Receptor alpha (Era) (AID 2283378).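 Also: hit means loss of bound radioligand signal relative to DMSO.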 A digest of the protocol:
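Extracted mouse Era incubated with tritiated or iodinated radioligand plus test chemical, 18 h. Bound fraction separated on filters, counted by scintillation. DMSO = negative control/baseline; duplicate single-point at 25 uM, then concentration-response follow-up.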

What is called AC50 is the midpoint of the concentration-response curve, whichever way the signal moves.

Records with an inconclusive call do not appear. Active and inactive are the calls of the source. The calls were made as follows: active = hit-call score of the fitted dose curve at least 0.9, where 1 is the maximum; inconclusive = response in the unintended direction; inactive = score below 0.9.

Bile acid receptor (Homo sapiens), sequence (Q96RI1 whole entry, looked up, the tested form may be a part): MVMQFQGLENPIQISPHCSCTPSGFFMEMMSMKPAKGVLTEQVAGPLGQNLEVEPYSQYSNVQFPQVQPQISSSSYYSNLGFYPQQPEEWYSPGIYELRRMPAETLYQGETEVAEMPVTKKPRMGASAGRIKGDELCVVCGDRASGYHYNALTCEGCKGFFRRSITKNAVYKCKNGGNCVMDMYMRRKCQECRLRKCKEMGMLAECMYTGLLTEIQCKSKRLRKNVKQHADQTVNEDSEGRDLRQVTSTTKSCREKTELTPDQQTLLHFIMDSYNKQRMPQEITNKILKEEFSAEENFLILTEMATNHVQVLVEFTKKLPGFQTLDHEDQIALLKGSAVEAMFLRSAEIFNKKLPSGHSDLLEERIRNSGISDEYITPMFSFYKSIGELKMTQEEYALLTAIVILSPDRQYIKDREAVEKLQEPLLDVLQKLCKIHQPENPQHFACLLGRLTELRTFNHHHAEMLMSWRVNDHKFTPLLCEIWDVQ
human Dopamine Transporter (DAT), SLC6A3 (gene 6531), sequence (Q01959 whole entry, looked up): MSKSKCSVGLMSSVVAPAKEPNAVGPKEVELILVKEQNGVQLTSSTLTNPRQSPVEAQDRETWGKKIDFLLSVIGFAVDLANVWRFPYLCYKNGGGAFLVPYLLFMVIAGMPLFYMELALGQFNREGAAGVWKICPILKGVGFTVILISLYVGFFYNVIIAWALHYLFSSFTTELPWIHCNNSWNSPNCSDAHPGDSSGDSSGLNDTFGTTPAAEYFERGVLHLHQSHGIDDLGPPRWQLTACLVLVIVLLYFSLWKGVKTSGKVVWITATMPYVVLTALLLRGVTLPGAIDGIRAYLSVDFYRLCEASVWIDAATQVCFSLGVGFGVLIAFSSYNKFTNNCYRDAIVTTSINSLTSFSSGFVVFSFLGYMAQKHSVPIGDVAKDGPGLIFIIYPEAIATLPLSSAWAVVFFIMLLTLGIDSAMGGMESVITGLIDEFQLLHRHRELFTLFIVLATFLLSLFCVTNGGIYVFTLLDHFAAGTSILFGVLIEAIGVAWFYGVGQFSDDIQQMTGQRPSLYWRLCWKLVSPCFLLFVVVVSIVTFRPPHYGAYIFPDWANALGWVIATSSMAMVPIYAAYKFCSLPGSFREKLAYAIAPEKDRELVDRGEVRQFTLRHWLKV
Estrogen receptor (Homo sapiens), sequence (P03372 whole entry, looked up): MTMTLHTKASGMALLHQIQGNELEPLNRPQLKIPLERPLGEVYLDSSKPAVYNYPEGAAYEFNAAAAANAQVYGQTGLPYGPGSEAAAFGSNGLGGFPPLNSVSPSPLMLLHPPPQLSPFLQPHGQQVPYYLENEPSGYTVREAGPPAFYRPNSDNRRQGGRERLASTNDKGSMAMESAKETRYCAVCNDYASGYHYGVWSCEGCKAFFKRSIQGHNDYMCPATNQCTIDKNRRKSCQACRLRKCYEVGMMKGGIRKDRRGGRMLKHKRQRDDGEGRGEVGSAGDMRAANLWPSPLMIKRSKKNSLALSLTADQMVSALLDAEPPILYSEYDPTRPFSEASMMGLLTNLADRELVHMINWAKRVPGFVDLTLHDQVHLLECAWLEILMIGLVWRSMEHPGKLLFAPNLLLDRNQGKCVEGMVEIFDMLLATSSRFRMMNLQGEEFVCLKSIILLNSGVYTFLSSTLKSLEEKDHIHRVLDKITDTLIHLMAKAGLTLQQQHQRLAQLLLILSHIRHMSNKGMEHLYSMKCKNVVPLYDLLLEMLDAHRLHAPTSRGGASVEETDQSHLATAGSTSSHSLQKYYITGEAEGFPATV
Agonist Androgen Response Element (ARE), AR (gene 367), sequence (P10275 whole entry, looked up): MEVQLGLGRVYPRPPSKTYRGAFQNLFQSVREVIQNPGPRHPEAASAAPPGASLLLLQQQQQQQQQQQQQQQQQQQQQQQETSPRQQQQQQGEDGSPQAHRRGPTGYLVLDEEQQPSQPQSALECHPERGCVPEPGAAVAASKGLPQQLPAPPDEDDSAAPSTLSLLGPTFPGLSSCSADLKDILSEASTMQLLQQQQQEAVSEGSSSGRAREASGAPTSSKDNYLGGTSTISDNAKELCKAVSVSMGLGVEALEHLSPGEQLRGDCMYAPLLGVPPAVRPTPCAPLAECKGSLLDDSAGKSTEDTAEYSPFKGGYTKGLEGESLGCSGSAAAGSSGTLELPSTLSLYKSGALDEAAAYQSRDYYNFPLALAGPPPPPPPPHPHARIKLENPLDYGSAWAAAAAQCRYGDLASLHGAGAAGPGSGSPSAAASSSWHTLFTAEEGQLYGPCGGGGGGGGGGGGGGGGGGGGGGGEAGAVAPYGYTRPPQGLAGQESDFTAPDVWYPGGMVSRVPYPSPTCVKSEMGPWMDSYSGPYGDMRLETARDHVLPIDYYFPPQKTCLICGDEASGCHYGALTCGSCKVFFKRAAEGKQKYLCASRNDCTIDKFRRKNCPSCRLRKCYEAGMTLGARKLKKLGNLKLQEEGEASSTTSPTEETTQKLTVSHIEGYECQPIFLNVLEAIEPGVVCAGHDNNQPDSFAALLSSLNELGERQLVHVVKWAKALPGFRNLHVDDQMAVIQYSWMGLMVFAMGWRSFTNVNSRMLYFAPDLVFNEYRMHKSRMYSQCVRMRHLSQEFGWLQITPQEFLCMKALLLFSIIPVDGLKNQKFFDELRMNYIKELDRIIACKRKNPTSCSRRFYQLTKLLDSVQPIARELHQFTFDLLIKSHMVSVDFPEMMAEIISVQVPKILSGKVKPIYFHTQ
rat Serotonin Transporter (SERT), Slc6a4 (gene 25553), sequence (P31652 whole entry, looked up): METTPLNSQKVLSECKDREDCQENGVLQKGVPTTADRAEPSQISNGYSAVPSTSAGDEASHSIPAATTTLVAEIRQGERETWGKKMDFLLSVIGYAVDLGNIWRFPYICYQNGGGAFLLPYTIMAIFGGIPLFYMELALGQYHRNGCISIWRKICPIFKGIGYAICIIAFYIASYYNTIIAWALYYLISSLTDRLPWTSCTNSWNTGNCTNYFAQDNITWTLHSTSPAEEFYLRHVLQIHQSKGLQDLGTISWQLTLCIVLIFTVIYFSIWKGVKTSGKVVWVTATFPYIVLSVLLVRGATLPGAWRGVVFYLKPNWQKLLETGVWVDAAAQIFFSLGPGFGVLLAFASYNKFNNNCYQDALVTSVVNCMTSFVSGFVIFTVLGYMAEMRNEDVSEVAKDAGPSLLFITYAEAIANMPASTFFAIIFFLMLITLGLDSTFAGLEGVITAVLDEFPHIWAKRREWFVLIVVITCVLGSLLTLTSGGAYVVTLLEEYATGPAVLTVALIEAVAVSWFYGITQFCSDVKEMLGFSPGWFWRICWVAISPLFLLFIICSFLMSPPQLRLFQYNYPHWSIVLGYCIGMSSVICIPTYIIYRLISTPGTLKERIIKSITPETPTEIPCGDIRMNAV
Estrogen receptor beta (Homo sapiens), sequence (Q92731 whole entry, looked up, the tested form may be a part): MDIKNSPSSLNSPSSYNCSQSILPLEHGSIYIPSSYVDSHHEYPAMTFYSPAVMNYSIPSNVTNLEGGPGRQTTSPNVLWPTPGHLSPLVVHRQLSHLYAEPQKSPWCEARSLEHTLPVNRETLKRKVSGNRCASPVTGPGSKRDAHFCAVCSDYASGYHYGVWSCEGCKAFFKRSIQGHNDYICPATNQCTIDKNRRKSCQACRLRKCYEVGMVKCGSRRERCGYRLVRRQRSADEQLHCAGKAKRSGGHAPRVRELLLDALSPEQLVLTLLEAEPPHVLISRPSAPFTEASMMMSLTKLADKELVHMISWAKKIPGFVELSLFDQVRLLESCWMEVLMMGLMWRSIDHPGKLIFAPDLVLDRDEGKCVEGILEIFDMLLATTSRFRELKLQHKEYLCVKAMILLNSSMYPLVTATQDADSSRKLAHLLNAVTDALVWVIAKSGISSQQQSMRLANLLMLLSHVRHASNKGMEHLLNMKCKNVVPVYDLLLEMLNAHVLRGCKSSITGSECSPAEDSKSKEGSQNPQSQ
mouse Estrogen Receptor alpha (Era), Esr1 (gene 13982), sequence (P19785 whole entry, looked up): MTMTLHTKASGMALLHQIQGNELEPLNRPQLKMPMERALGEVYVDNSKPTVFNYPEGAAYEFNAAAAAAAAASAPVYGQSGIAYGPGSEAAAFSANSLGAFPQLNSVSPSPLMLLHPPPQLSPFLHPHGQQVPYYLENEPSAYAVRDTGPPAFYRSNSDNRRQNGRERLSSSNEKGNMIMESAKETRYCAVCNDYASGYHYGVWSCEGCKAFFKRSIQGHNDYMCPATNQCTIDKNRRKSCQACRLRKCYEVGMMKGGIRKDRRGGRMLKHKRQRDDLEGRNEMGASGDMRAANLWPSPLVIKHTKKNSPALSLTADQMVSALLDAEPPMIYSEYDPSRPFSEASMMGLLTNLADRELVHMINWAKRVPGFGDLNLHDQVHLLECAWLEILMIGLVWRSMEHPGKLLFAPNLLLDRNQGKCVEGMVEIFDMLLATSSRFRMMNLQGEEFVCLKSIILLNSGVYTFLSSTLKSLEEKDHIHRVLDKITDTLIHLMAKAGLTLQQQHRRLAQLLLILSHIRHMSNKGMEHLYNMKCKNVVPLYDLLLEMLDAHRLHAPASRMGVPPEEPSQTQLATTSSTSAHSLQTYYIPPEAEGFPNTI

`CNS(=O)(=O)c1cc(C(=O)N2CCC(CCN3C4CCC3CC(n3c(C)nc5ccccc53)C4)(c3cccc(F)c3)CC2)c(Cl)cc1F` (stereo unspecified): the AC50 was 8.74 µM (active) in [1], 8.93 µM (active) in assay [2], 12.6 µM (active) in assay [5] and 17.6 µM (active) in assay [6]. For the same molecule, the molecule was classed as inactive in [3] and in assay [4].

On to `CCC(C)(C)C(=O)O[C@H]1C[C@@H](C)C=C2C=C[C@H](C)[C@H](CC[C@@H]3C[C@@H](O)CC(=O)O3)[C@H]21`, for which the AC50 in [1] was 25 µM (active). Also, the outcome in assay [7] was inactive.

`CC(C)CCO`: the molecule was called inactive in assay [1], in assay [4] and in [7].

`CC(C)=CCC/C(C)=C/CO`: the outcome in assay [3] and in assay [5] was inactive.

For the molecule `CCc1cc(SCc2sc(-c3ccc(C(F)(F)F)cc3)nc2CN2CCN(c3ccc(OC)cc3)CC2)ccc1OCC(=O)O`, the AC50 in assay [1] is 13.9 µM (active); in [6] it was 12 µM (active). In assay [5], the result was inactive.

Take `COc1cccc(-c2ccc(/C=C\CN3CCCCCC3)cc2Cl)c1`: the AC50 in [8] is 9.83 µM (active); in [1], 5.87 µM (active). For the same molecule, the molecule was called inactive in [2], in assay [9] and in assay [7].

For the molecule `Nc1ccc(Nc2ccccc2)cc1`, the AC50 in assay [1] is 7.42 µM (active). In addition, the result in assay [7] was inactive.

For the molecule `Cc1ccc(N)cc1O`, the molecule was classed as inactive in assay [3] and in [7].

For `O=C(OC[C@H]1O[C@@H](OC(=O)c2cc(O)c(O)c(OC(=O)c3cc(O)c(O)c(O)c3)c2)[C@H](OC(=O)c2cc(O)c(O)c(OC(=O)c3cc(O)c(O)c(O)c3)c2)[C@@H](OC(=O)c2cc(O)c(O)c(OC(=O)c3cc(O)c(O)c(O)c3)c2)[C@@H]1OC(=O)c1cc(O)c(O)c(OC(=O)c2cc(O)c(O)c(O)c2)c1)c1cc(O)c(O)c(OC(=O)c2cc(O)c(O)c(O)c2)c1`, in assay [1], the AC50 was 2.65 µM (active).
